Results on 16 compounds are retold here after PubChem BioAssay (NCATS).

Records with an inconclusive call do not appear. Active and inactive are the calls of the source. Calls come from the whole dose curve; as a rule, active = well fitted curve in the direction sought with a large enough effect; inconclusive = small, poorly fitted or top-dose-only effect, or another doubt; inactive = no such curve, though single readings can be large or run the other way.

Sequence of Nuclear receptor subfamily 1 group I member 2 (Homo sapiens) (O75469 whole entry, looked up): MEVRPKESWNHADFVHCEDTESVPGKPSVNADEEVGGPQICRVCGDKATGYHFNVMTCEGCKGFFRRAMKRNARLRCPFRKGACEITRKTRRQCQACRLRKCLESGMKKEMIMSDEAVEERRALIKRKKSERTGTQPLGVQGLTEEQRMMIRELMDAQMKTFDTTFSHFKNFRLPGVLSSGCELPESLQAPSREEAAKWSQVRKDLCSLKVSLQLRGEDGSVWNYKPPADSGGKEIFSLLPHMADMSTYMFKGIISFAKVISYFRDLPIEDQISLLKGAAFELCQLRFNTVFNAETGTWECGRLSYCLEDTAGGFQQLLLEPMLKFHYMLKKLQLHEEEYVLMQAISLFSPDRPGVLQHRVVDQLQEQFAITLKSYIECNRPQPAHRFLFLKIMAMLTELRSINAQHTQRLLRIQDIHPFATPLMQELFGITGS

The assay concerns the target Nuclear receptor subfamily 1 group I member 2 (Homo sapiens) (UniProt O75469). Description: Dual reporter qHTS for antagonist of Pregnane X Receptor (hPXR) against the NCATS DSHEA and TCM libraries: Luminescence Readout (AID 1920060). The following applies: hPXR dual reporter cells, luciferase luminescence, antagonist mode; series mostly up to 40 µM. From the text: Assay Development and Screening Technology Laboratory (ADST)
National Center for Advancing Translational Sciences (NCATS), Rockville, MD
National Institute of Health (NIH), Bethesda, Maryland
Dietary Supplements and Natural Products have minor oversight of their safety and efficacy. We assembled a collection of Dietary Supplements and Natural Products (DSNP) as well as Traditional Chinese Medicinal (TCM) Plant extracts, which were screened against an in vitro panel of assays, including a liver cytochrome p450 enzyme panel, CAR/PXR signaling pathways, and P-gp transporter assays, to assess their activity. This pipeline facilitated the interrogation of Natural Product-Drug Interaction (NaPDI) through prominent metabolizing pathways. In addition, we compared the activity profiles of the DSNP/TCM substances with those of an approved drug collection. Many of the approved drugs have well-annotated mechanisms of action (MOA) while the MOAs for most of the DSNP and TCM samples remain unknown. Based on the premise that compounds with similar activity profiles tend to share similar targets or MOA, we clustered the library activity profiles to identify overlap with the NCATS Pharmaceutical Collection to predict the MOAs of the DSNP/TCM substances. Overall, we highlight four significant bioactivity profiles (measured by p-values) as examples of this prediction. To assess broad cytotoxicity, we employed screening against a HepG2 cell line. In addition, transporter-mediated drug interactions are utilized in the characterization of DDIs using a P-glycoprotein (P-gp) assays. To profile potential P-gp activity, a differential cell viability was measured against two cell lines: a parental KB-3-1 human cervical adenocarcinoma cell line and the drug-resistant subline KB-8-5-11 that overexpresses P-gp.
To this end, we profiled both collections for potential CAR and/or PXR activity, employing a previously published 1536-well qHTS assay.
[1] Lee TD, et al. A High-Throughput Screen of a Library of Therapeutics Identifies Cytotoxic Substrates of P-glycoprotein. Mol Pharmacol. Nov 2019;96(5):629-640. doi:10.1124/mol.119.115964
For PXR luciferase reporter gene assays, we used hPXR-LucHepG2cells provided by Dr. Taosheng Chen (Department of Chemical Biology and Therapeutics, St. Jude Children's Research Hospital). Cells were cultured in EMEM supplemented with 10% fetal bovine serum, 100U/mL penicillin and 100ug/mL streptomycin, and 500ug/mL of geneticin.
PROTOCOL TABLE (as described by Inglese J, Shamu CE and Guy RK. 2007)
SEQUENCE No. (e.g., 1, 2, 3, etc.); PARAMETER (e.g., Cells, Incubation, Reagent, etc.); VALUE; DESCRIPTION.
1; Cells; 5 uL; hPXR-LucHepG2; white solid-bottom Greiner plate.
2; Incubation; 5h; 37C, 95% humidity, 5% CO2
3; Compounds and control; 23 nL; Kalypsis pintool (Wako USA).
4; Reagent; 1uL; rifampicin (RIF) in the antagonist mode.
6; Reagent; 1 uL; CellTiter-Fluor detection reagent.
7; Incubation; 1 hr; 37C, 5% CO2.
8; Read; Fluorescence; ViewLux plate reader.
9; Reagent; 4 uL; ONE-Glo Luciferase detection reagent.
10; Incubation; 30 min; room temperature.
11; Read; Luminescence; ViewLux plate reader.
NOTES (numbers refer to Sequence numbers above)
1. Briefly, 5uL of hPXR-LucHepG2 cells in phenol red-free DMEM containing 5% charcoal-stripped FBS, 1 mM sodium pyruvate (Invitrogen), 2 mM L-glutamine (Invitrogen), and 100 U/mL penicillin and 100ug/mL streptomycin were dispensed using a BioRAPTR FRD at 4 x 10^5cells/mL (2000cells/well) in tissue culture-treated 1536-well white assay plates (GreinerBio-One).
2. Plates were incubated for 5h at 37C, 95% humidity, and 5% CO2 to allow for cell attachment.
3. Compounds (final concentration for most substances ranged from 15.6 nM to 45.9uM), positive SPA70 (final concentration range of 2.8 nM to 92uM for the antagonist mode), and cytotoxicity control tetraoctyl ammonium bromide (final concentration of 92uM) were transferred (23 nL) via pintool (Wako Automation).
4-5. […]
Background: qHTS replaces the single test concentration by a dilution series.
Consider `CCCCCCCCCCCCCCCCCCCC(=O)O`, for which the compound was called inactive.

`COC1=CC(=O)O[C@@H](/C=C/c2ccc3c(c2)OCO3)C1`: the result was inactive.

Regarding `COC(=O)C1=CO[C@@H](C)[C@@H]2CN3CC[C@@]4(C(=O)Nc5ccccc54)[C@@H]3CC12` (stereo partly specified), the call was inactive.

On to `O=S(=O)(O)O`, for which the outcome was inactive.

As for `COc1cc2c(cc1O)C[C@H]1c3c(cc(OC)c(O)c3-2)CCN1C`, the compound was classed as inactive.

With `N#CC(O[C@@H]1O[C@H](CO[C@@H]2O[C@H](CO)[C@@H](O)[C@H](O)[C@H]2O)[C@@H](O)[C@H](O)[C@H]1O)c1ccccc1` (stereo partly specified), the compound was classed as inactive.

Consider `C=C(C)[C@@H]1CCC(C)=C[C@H]1c1c(O)cc(CCCCC)cc1O`, for which the call was inactive.

With `C=C[C@H]1CN2CC[C@@]3(C(=O)Nc4ccccc43)[C@@H]2C[C@@H]1/C(=C\OC)C(=O)OC`, the call was inactive.

Turning to `COc1cc2c(cc1O)CC1NCCc3cc(OC)c(OC)c-2c31` (stereo unspecified), the compound was called inactive.

Regarding `CC[C@@H]1CN2CC[C@]3(C(=O)Nc4ccccc43)[C@@H]2C[C@@H]1/C(=C\OC)C(=O)OC`, the compound was classed as inactive.

`COc1ccc2c(c1O)-c1c(OC)c(OC)cc3c1[C@H](C2)N(C)CC3`: the outcome was inactive.

Turning to `COC1=CC(=O)OC(CCc2ccccc2)C1` (stereo unspecified), the result was inactive.

For the compound `C=CCc1ccc2c(c1)OCO2`, the compound was classed as inactive.

For `C=C[C@H]1CN2CCc3c([nH]c4ccccc34)[C@H]2C[C@@H]1/C(=C\OC)C(=O)OC`, the compound was called inactive.

Regarding `COc1cc2c(cc1O)CC1c3c(cc(O)c(OC)c3-2)CCN1C` (stereo unspecified), the compound was classed as inactive.

As for `COC1=C[C@@]23CCN(C)[C@H](Cc4ccc(OC)c(O)c42)C3=CC1=O`, the call was inactive.
